# DAX1 inh: DAX1 (NR0B1) inhibition, primary screen | HEK293T StAR-luciferase reporter, SF-1/DAX-1 repression relief | inhibition, % at 6.8 µM | 370,000 compounds, 1.1% hits | AID 652010;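 active = inhibition above the mean over all tested compounds plus 3 SD, cut at about 3.6% in these data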;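 note: 0% = DAX-1 cells with DMSO and 100% = cells lacking DAX-1 with DMSO; higher inhibition means more luminescence from relief of DAX-1 repression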
# hgDAF-12 ag: agonists of H. glycines DAF-12 nuclear receptor; HEK293 GAL4-hgDAF12 UAS-luciferase reporter, agonist luminescence; normalized to butyrate control; activation, % at 6.8 µM; 370,000 compounds, 1.8% hits;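 active = activation above a cutoff set at the mean of all screened compounds plus 3 SD, cut at about 10% in these data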;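 note: 0% = DMSO wells and 100% = sodium butyrate wells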
# ssDAF-12 act: activators of S. stercoralis DAF-12 nuclear receptor | 370,000 compounds, 1% hits | HEK293 ssDAF-12/GRIP1 lit1-tk-luc reporter, luminescence; % of 3 µM dafachronic acid response | AID 652126 | activation, % at 6.8 µM;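 active = activation above the mean over all tested compounds plus 3 SD, cut at about 0.9% in these data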;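 note: 0% = DMSO-only wells and 100% = 3 µM delta7-dafachronic acid wells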
# esBAF inh: inhibitors of esBAF chromatin remodeling in mouse ES cells; Bmi1-luciferase knock-in reporter, 24 h; 100% = twice the neutral-well signal; reporter increase, % at 12.5 µM; 350,000 compounds, 2% hits; AID 602393; in the data active = activation above about 40%; inconclusive = no clear call, values can overlap the other calls;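 note: 0% = median of the plate's neutral control wells and 100% = double that signal; a rise in the Bmi1 reporter signal indicates esBAF inhibition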
# hcDAF12 agonist: activators of H. contortus DAF-12 nuclear receptor. HEK293 hcDAF-12 lit1-tk-luc reporter, luminescence; 0% DMSO, 100% Δ7-dafachronic acid. activation, % at 6.8 µM. 370,000 compounds, 1.4% hits;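 active = activation above the mean of all tested compounds plus 3 SD, cut at about 5.5% in these data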;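 note: 100% = response to 3 µM Δ7-dafachronic acid high control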
# Wnt act: Wnt/beta-catenin pathway activation; Wnt/beta-catenin reporter cell assay, activator, plate reader; activation, % at 9.35 µM; 300,000 compounds, 1.2% hits; AID 743398; in the data active = activation above about 30%, passing the limit was not always enough; inconclusive = no clear call, values can overlap the other calls;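 note: 0% = neutral control wells and 100% = positive control wells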
# * hit, by the source's call; ? = inconclusive; . = no result shown. Most compounds without a hit are left out; they make up all but 4.2% or so of the library.
SMILES,DAX1 inh,hgDAF-12 ag,ssDAF-12 act,esBAF inh,hcDAF12 agonist,Wnt act
O=C(NC1CC1)c1ccc(F)cc1Cl,0.3,0.1,1.0*,-6.7,-1.4,.
COC(=O)CSc1nc2cc(C)cc(C)c2cc1C#N,0.1,6.5,-0.8,2.5,0.7,.
COc1cc2ccccc2cc1C(=O)NC1CCCC1,3.6,8.2,-0.6,96.4*,1.1,4.8
O=C(Nc1ccc2c(c1)OCO2)C1CC(c2ccccc2Cl)=NO1 (configuration not stated),1.7,3.9,-0.2,64.0*,0.5,.
CNC[C@@H]1OCCCC[C@H](C)Oc2ccc(NC(=O)Nc3ccccc3)cc2C(=O)N([C@H](C)CO)C[C@@H]1C,.,.,.,1.0,.,.
Cn1c(NCc2ccc3occc3c2)nc2cc(-c3ccc(F)cc3)sc2c1=O,-1.1,-0.7,-1.5,?,-1.4,-0.9
COc1cc(C2C(C#N)=C(N)Oc3cc4c(cc32)OCO4)cc(OC)c1OC (configuration not stated),4.4*,-1.4,-0.9,.,-0.1,-20.5
CCOC(=O)c1sc(-c2ccccc2)nc1C,0.3,1.7,-1.0,.,-1.3,?
Cc1ccccc1-c1cnc(C(O)c2ccccc2)[nH]1 (configuration not stated),2.9,7.0,-1.4,49.0*,3.4,-0.2
Cc1cc(Nc2ccc(F)c(F)c2)nc(-c2ccccc2O)n1,-0.6,-0.1,-1.4,2.2,0.4,-2.4
COc1ccccc1C(=O)Nc1ccc2c(c1)OC[C@H](C)N(C(C)=O)C[C@H](C)[C@@H](OC)CN(C)C2=O,.,.,.,-0.8,.,.
CCn1nc(C(=O)N2CCN(Cc3nc4ccccc4s3)CC2)c2ccccc2c1=O,-3.7,0.7,-1.1,53.2*,1.5,-2.3
COc1ccc(S(=O)(=O)N(C)C[C@@H]2Oc3ccc(NS(C)(=O)=O)cc3C(=O)N([C@H](C)CO)C[C@@H]2C)cc1,.,.,.,-3.4,.,.
O=C(CC(SCCO)c1ccc(F)cc1)c1ccco1 (configuration not stated),-0.2,2.7,-1.2,0.8,0.0,.
C[C@@H]1CN([C@@H](C)CO)C(=O)CCCn2cc(nn2)CO[C@@H]1CN(C)C(=O)Nc1ccc(C(C)(C)C)cc1,.,.,.,13.9,.,.
CO[C@@H]1CN(C)C(=O)c2cc(NC(=O)NC(C)C)ccc2OC[C@H](C)N(C)C[C@@H]1C,.,.,.,0.1,.,.
C[C@H](CO)N1C[C@H](C)[C@@H](CN(C)C(=O)Nc2ccc(F)cc2)Oc2ccc(NS(=O)(=O)c3cn(C)cn3)cc2CC1=O,.,.,.,-2.0,.,.
O=C1/C(=C\c2ccco2)CCC/C1=C\c1ccco1,0.9,2.4,0.0,76.9*,4.1,.
COc1ccccc1OCC(=O)Nc1cccc(-c2nnc(-c3ccco3)o2)c1,0.2,-1.6,-1.7,.,-2.7,6.1
COc1ccc(C(=O)CC(=O)c2ccc(OC)cc2)cc1,-0.1,0.5,-1.4,4.0,-0.9,2.2
Cc1nc(NCCc2ccccc2)sc1C(=O)N(C)C,0.5,5.5,-1.1,41.5*,1.1,7.8
CCOC(=O)c1csc(Nc2nc3ccc(F)cc3s2)n1,-1.7,-1.2,-1.1,.,-2.1,38.7*
COc1cc(C)ccc1OCc1cc(C(=O)N(Cc2c(C)nn(C)c2C)C2CC2)no1,0.0,3.3,-0.9,60.7*,-2.3,26.2
N#C/C(=N\Nc1ccc(S(=O)(=O)N2CCCCCC2)cc1)C(N)=S,0.6,0.1,-1.9,.,-0.1,1.6
CCn1c(CSc2nc3ccccc3s2)nc2ccccc21,0.3,2.1,-1.1,16.6,-2.0,.
SMILES,DAX1 inh,hgDAF-12 ag,ssDAF-12 act,esBAF inh,hcDAF12 agonist,Wnt act
COC(=O)CC1C(=O)NCCN1C(=O)CSc1nc2ccccc2s1 (configuration not stated),1.1,-1.3,1.2*,.,3.6,1.2
CCCCn1c(N)c(N(Cc2ccccc2OC)C(=O)CC2OC(=O)c3ccccc32)c(=O)[nH]c1=O (configuration not stated),0.0,-1.5,-0.6,7.5,0.1,31.8*
O=C(NCCc1c[nH]c2ccccc12)c1cc([N+](=O)[O-])cc([N+](=O)[O-])c1,0.1,-0.6,0.9*,-15.7,5.2,-2.2
Clc1cc(Cl)c(OCc2nc(-c3ccccn3)no2)cc1Cl,2.0,5.7,0.6,7.3,1.3,51.3*
COc1cccc(NC(=O)N(C)C[C@@H]2Oc3ncc(/C=C/c4ccccc4)cc3C(=O)N([C@H](C)CO)C[C@@H]2C)c1,.,.,.,2.8,.,.
Cc1ccccc1N=C1Nc2ccccc2CS1,0.5,11.0*,0.3,.,2.5,.
Cn1cc(CN2CCc3c([nH]c4ccccc34)C2C(C)(C)C)cn1 (configuration not stated),-0.5,-2.1,-0.8,.,5.9*,2.8
Cc1nc(C)c(-c2ccc(SCc3ccccc3C)nn2)s1,0.6,1.2,-0.9,51.6*,-0.4,9.2
COc1cc(Cl)ccc1OCc1cc(C(=O)N2CCCCCCC2)no1,1.0,3.2,-0.5,13.5,0.9,4.0
O=C(CCCc1ccccc1)NC1CC1,0.1,1.4,-0.8,.,5.7*,.
CCN(CC(=O)NCc1ccc(F)cc1)C(=O)c1ccc(COc2ccccc2)cc1,-0.2,2.2,-0.8,56.7*,-1.6,0.0
c1cncc(CSc2ccc(-c3ccc4c(c3)OCO4)nn2)c1,2.2,5.3,-1.1,49.1*,5.6*,31.7*
CC[n+]1ccc(/C=C2\Sc3ccccc3N2CCCS(=O)(=O)[O-])c2ccccc21,-0.1,-1.2,1.2*,8.7,3.6,-1.9
COc1ccc(CNC(=O)C[C@@H]2C[C@@H]3c4cc(NC(=O)CC5CC5)ccc4O[C@@H]3[C@@H](CO)O2)cc1,.,.,.,1.8,.,.
O=C(NC(=S)Nc1ccc(O)cc1)C1CCCC1,-0.2,3.9,-1.1,2.3,2.7,21.9
Cc1nn(-c2ccccc2)c(/N=C/c2ccc(O)cc2)c1-c1ccccc1,-4.6,9.4,1.0*,?,0.6,.
Clc1ccc(C=NNc2ccccn2)c(Cl)c1,-1.2,0.2,-0.2,43.5*,2.4,21.0
O=C(CCS(=O)(=O)c1ccccc1)NCCS(=O)(=O)c1ccccc1,0.2,1.1,-1.1,.,-0.6,0.0
COc1ccccc1NC(=O)CCCC(=O)OCC(=O)c1ccc(F)cc1,0.2,-0.1,-0.5,.,-2.9,3.8
CCOC(=O)c1sc(-c2ccccc2)cc1N,1.1,5.5,-0.4,67.1*,2.2,53.8*
COc1ccc(N=Cc2sc(O)c3ccccc23)cc1,1.2,5.2,0.2,81.9*,1.7,34.5*

# Compound activity: PubChem BioAssay, several laboratories
